This excerpt belongs to a sample that is enriched for hits.
Shiga inhibitor: Shiga toxin inhibition | inhibition, % at 38.7 µM | Vero cells, Shiga toxin protein synthesis inhibition reporter | AID 2315 | actives 9.2% (n = 290,000); in the data active = inhibition mostly above about 28%, no sharp cut-off; inactive = mostly below about 43%; also: 0% is about no effect
CHX counter: counter-screen hit for Shiga toxin inhibitors, cycloheximide. cell reporter, cycloheximide protein synthesis inhibition counterscreen. max response, %. actives 12% (n = 300,000). AID 2314; in the data active = max response mostly above about 13%, no sharp cut-off; inactive = mostly below about 14%; also: read at 38.3 µM for the half of the compounds with a filed dose; 0% is about no effect
TbPYK inhibitor: blocks Trypanosoma brucei pyruvate kinase; Q57TT1; TbPYK enzyme, Kinase-Glo Plus ATP luminescence, 45 min; Potency, µM (series often up to 76.8 µM), for the others: at the highest dose activity, negative = inhibition, usual class: inhibitors; actives 0.12% (n = 410,000); also: potency is read from the fitted curve at half-maximal effect; % is scaled to controls: 0 for no effect and ±100 for the full control effect; nearly all actives have a fitted effect of over 50% in size
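TbPYK + substrate in 50 mM TEA pH 7.2, 100 mM KCl, 10 mM MgCl2, 0.05% BSA, 0.01% Tween-20; cpd pinned; ADP 130 uM final; 45 min RT; Kinase-Glo Plus 10 min; luminescence endpoint.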
LmPK inh: LmPK (Leishmania mexicana) enzyme inhibition. AID 1721. Potency, µM (series often up to 57.5 µM), without a hit: at the top dose activity change, negative = inhibition, most hits filed as inhibitors. purified LmPK, Kinase-Glo ATP luminescence, 1 h. actives 0.37% (n = 290,000); also: potency is read from the fitted curve at half-maximal effect; % is scaled to controls: 0 for no effect and ±100 for the full control effect
Target sequence (Q27686 whole entry, looked up): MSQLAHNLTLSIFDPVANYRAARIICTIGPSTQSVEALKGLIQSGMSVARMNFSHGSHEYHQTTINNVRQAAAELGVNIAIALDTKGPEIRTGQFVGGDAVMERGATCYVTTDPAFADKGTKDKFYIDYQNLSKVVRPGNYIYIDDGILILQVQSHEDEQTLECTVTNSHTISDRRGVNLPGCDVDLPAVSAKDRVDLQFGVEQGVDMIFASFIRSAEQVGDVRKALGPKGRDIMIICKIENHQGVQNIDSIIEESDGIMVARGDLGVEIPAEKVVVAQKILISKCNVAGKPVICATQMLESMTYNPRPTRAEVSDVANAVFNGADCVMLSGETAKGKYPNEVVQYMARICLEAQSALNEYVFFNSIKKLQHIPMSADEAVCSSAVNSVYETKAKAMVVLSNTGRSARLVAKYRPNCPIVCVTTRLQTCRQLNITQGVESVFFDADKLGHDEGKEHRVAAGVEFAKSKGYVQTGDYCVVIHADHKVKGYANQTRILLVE
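Screened at intermediate enzyme activity to detect both inhibitors and activators: LmPK at 0.1 nM, with a 0.5 nM enzyme column as activation reference. PEP 0.5 mM, ADP 0.1 mM; ATP detected by luminescence after 1 h.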
FBPA Giardia inh: inhibitors of Giardia lamblia fructose-1,6-bisphosphate aldolase. A8B2U2. purified Giardia FBPA. Potency, µM (series often up to 59.6 µM), for the others: at the top dose activity, negative = inhibition, usual class: inhibitors. actives 0.71% (n = 290,000). AID 2451; also: potency is read from the fitted curve at half-maximal effect; % is scaled to controls: 0 for no effect and ±100 for the full control effect; nearly all actives have a fitted effect of over 55% in size
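Giardia FBPA (40 nM reagent) was preincubated 10 min at RT with compound (up to 57.5 uM final), then substrate plus GAPDH/TPI/NAD/arsenate coupling system with diaphorase/resazurin was added; resorufin fluorescence (525/598 nm) was read after 20 min.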
RE007 growth inh: less growth of the S. pombe RE007 Vpr strain; Potency, µM (highest dose often 92.2 µM), inactives show top-dose activity change, negative = less growth, hits mostly inhibitors; AID 651644; actives 0.21% (n = 360,000); S. pombe RE007 Vpr strain, BacTiter-Glo ATP luminescence, 24 h; active = well fitted falling curve with a large enough effect; inconclusive = small, poorly fitted or top-dose-only effect; inactive = no such curve, though single readings can be large or run the other way; also: potency is read from the fitted curve at half-maximal effect; % is scaled to controls: 0 for no effect and ±100 for the full control effect; nearly all actives have a fitted effect of over 50% in size
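Fission yeast strain RE007, carrying one chromosomally integrated HIV-1 vpr copy, was seeded at OD 0.01 in PMG+AL medium with 23 nL pinned compound. After 24 h at 30 °C and 99% humidity, viability was read by BacTiter-Glo luminescence.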
* = called active by the depositor; [ ] = remark or other dose. Unless noted, calls follow the shape of the dose curve; as a rule, active = well fitted curve in the direction sought with a large enough effect; inconclusive = small, poorly fitted or top-dose-only effect, or another doubt; inactive = no such curve, though single readings can be large; an effect the other way counts as inactive or inconclusive.

Cc1ccc(-c2nc(CCNC(=O)c3ccco3)cs2)cc1 was read as TbPYK inhibitor 7.2% and RE007 growth inh 16.7%.
O=c1c2ccccc2nc2n1CCN2Cc1ccc(Cl)cc1 was read as Shiga inhibitor 37.6, CHX counter 32.8*, TbPYK inhibitor 2.1%, LmPK inh 0.7%, FBPA Giardia inh -2.9% and RE007 growth inh 16.6%.
Screening COc1ccccc1OCc1nc(C#N)c(N2CCCC2)o1 returned Shiga inhibitor 48.9*, CHX counter 27.0*, TbPYK inhibitor 0.4%, LmPK inh 2.0%, FBPA Giardia inh -1.3% and RE007 growth inh -15.0%.
COc1ccc2nc(-c3ccccc3)cc(OC)c2c1 was read as Shiga inhibitor 65.1*, CHX counter 58.2*, TbPYK inhibitor 11.3%, LmPK inh 6.7%, FBPA Giardia inh -2.7% and RE007 growth inh -23.3%.
For CCOC(=O)c1sc(NC(=O)Cc2ccc(C)cc2)nc1C the results were Shiga inhibitor 21.5, CHX counter 13.8, TbPYK inhibitor -1.1%, LmPK inh -0.2%, FBPA Giardia inh -3.3% and RE007 growth inh 19.3%.
For COCC1CCN(C(=O)c2ccc3oc(CCc4ccccc4)nc3c2)C1 (configuration not stated) the results were TbPYK inhibitor -11.0% and RE007 growth inh 20.3%.
Screening O=C(COC(=O)/C=C/c1ccc(Cl)cc1Cl)NCC1CCCO1 (configuration not stated) returned TbPYK inhibitor -2.7% and RE007 growth inh 4.0%.
Screening Cc1cc(C(=O)NN)n[nH]1 returned Shiga inhibitor 60.9*, CHX counter 20.1*, TbPYK inhibitor -7.0%, LmPK inh -4.0%, FBPA Giardia inh -2.5% and RE007 growth inh 7.6%.
For Cn1cccc1C1NC(=O)c2c(sc3c2CCC(C(C)(C)C)C3)N1 (configuration not stated) the results were Shiga inhibitor 28.6*, CHX counter 10.8*, TbPYK inhibitor -16.8%, LmPK inh 1.2%, FBPA Giardia inh -25.0% and RE007 growth inh -17.8%.
CC(=O)c1cccc(N(CC(=O)Nc2ccc(F)cc2)S(C)(=O)=O)c1 was read as Shiga inhibitor 41.4*, CHX counter 11.3*, TbPYK inhibitor -5.9%, LmPK inh -1.5%, FBPA Giardia inh -1.1% and RE007 growth inh -1.5%.
For O=C(c1cccc(F)c1)N1CCN(Cc2ccc3c(c2)OCO3)CC1 the results were CHX counter 4.6, TbPYK inhibitor 6.7%, LmPK inh 7.0%, FBPA Giardia inh inconclusive and RE007 growth inh 2.9%.
`NC(=O)c1ccccc1NC(=O)CSC1=NCCS1` gave Shiga inhibitor 14.4, CHX counter 10.6*, TbPYK inhibitor 7.2%, LmPK inh 1.5%, FBPA Giardia inh -9.8% and RE007 growth inh 0.3%.
CC1CN(C(=O)CSc2nnc(-c3ccncc3)n2-c2ccccc2)CC(C)O1 (configuration not stated) was read as Shiga inhibitor 2.2, CHX counter -2.7, TbPYK inhibitor 4.9%, LmPK inh 12.6%, FBPA Giardia inh -0.2% and RE007 growth inh 1.8%.
`O=C(CSc1nc2ccccc2o1)Nc1nccs1` gave Shiga inhibitor 30.7, CHX counter 27.7*, TbPYK inhibitor -0.9%, LmPK inh 5.1%, FBPA Giardia inh 5.6% and RE007 growth inh -5.1%.
Screening O=C(CCc1nc(-c2ccccc2)no1)NCCc1ccccc1 returned Shiga inhibitor -12.4, CHX counter 11.6, TbPYK inhibitor 4.6%, LmPK inh -1.3%, FBPA Giardia inh 2.0% and RE007 growth inh -10.5%.
For CCC(=O)N1CCN(c2nc3ccccc3s2)CC1 the results were Shiga inhibitor 35.8, CHX counter 22.6*, TbPYK inhibitor -0.4%, LmPK inh -6.0%, FBPA Giardia inh 0.1% and RE007 growth inh -4.0%.
CCOC(=O)C1CCCN(C(=O)c2cc3c(Cl)nc4ccccc4c3s2)C1 (configuration not stated) was read as TbPYK inhibitor 5.3%.
Screening O=C(NCCc1cccs1)C1CC(c2ccc([N+](=O)[O-])cc2)=NO1 (configuration not stated) returned Shiga inhibitor 77.4*, CHX counter 59.4*, TbPYK inhibitor -1.2%, LmPK inh -4.0%, FBPA Giardia inh 5.0% and RE007 growth inh 8.7%.
`CCc1ccccc1N1CC(c2nc3ccccc3n2CCC2CCCCC2)CC1=O` (configuration not stated) gave TbPYK inhibitor -0.1%.
`COc1ccccc1-c1c(C)nn2c(N)c(-c3ccc(Cl)cc3)cnc12` gave CHX counter -2.6, TbPYK inhibitor -8.7%, LmPK inh 0.1%, FBPA Giardia inh 13.3% and RE007 growth inh 4.9%.
`Cc1ccc(-n2nc(C)c3c(C(=O)Nc4ccc(C)cc4Cl)cc(C)nc32)cc1` gave TbPYK inhibitor -7.0%.
`CC(=O)Nc1ccccc1C(=O)OCc1cccc(F)c1` gave Shiga inhibitor 42.0, CHX counter 25.8*, TbPYK inhibitor -23.6%, LmPK inh 2.5%, FBPA Giardia inh -0.5% and RE007 growth inh 4.7%.
For O=C(/C=C/c1ccc(OC(F)F)cc1)Nc1cccc(S(=O)(=O)N2CCOCC2)c1 the results were Shiga inhibitor 41.3*, CHX counter 24.5*, TbPYK inhibitor 6.0%, LmPK inh 1.4% and RE007 growth inh 2.2%.
`O=C(NCCC1=CCCCC1)c1ccc(Cl)c(S(=O)(=O)N2CCOCC2)c1` gave Shiga inhibitor active, CHX counter 11.7, TbPYK inhibitor -7.0%, LmPK inh 0.6%, FBPA Giardia inh -3.1% and RE007 growth inh 17.6%.
Screening CCN(CC)CCOC(=O)c1ccc(NC(=O)c2cc3cccc(OC)c3oc2=O)cc1 returned TbPYK inhibitor 0.9%.
For CN1CCN(NC(=O)c2ccc(S(=O)(=O)N3CC4(C)CC3CC(C)(C)C4)cc2)CC1 (configuration not stated) the results were Shiga inhibitor -12.8, CHX counter -1.3, TbPYK inhibitor -0.9%, LmPK inh 0.9%, FBPA Giardia inh -6.0% and RE007 growth inh 7.7%.
For Cc1cc(NS(=O)(=O)c2ccc(NC(=O)/C=C/c3c(F)cccc3Cl)cc2)no1 the results were Shiga inhibitor -2.2, CHX counter -5.3, TbPYK inhibitor -3.6%, LmPK inh -3.2%, FBPA Giardia inh -10.6% and RE007 growth inh 3.7%.

High-throughput results: PubChem BioAssay, National Center for Advancing Translational Sciences (NCATS)
